Bioassay records (PubChem)
Not all results are given here.
aSyn 5UTR act – Activators via SNCA 5'UTR binding, MLPCN; actives 7.1% (n = 300,000); AID 1814, 2009; activity score, % (tested at 7.5 µM), hits read low; alpha-synuclein 5'UTR reporter, activators screen; in the data active = activity score below about -60%
Numbers without * were called inactive.

SMILES	aSyn 5UTR act
CC(=O)/C=C(\C)Nc1ccc(-c2cnc(-c3ccccc3)o2)cc1	-94.9*
Cc1c(O)ccc(/C(Cc2ccc3ccccc3n2)=N\N)c1O	-64.0*
Cc1ccc(-n2sc3ccccc3c2=O)cc1	-121.2*
Cc1ccccc1Cn1c(O)c(N=NC(=S)Nc2ccccc2F)c2ccccc21	72.5
Clc1ccc(-c2n[nH]c3c2Cc2ccccc2-3)cc1Cl	-66.3*
CC1CCN(C(=O)CNC(=O)c2ccc(Cl)cc2Cl)CC1	-81.0*
CCc1cc(C(=O)O)c(NC(=O)/C=C/c2ccc(OC)cc2)s1	-119.4*
CCOc1ccc(/C=C2\SC(=S)N(CCCC(=O)NCCCN3CCOCC3)C2=O)cc1	84.4
Cc1ccc(NC(=O)c2cccc(C(=O)OC(C)C)n2)c(Br)c1	-73.0*
COc1ccc(NC(=O)CSC2CCCCC2)cc1	-157.7*
O=C(COc1cccc2cccnc12)Nc1ccccc1	-173.6*
CCCCC(=O)Nc1ccccc1Oc1ccccc1	-122.7*
COc1ccc(-c2coc3cc(OC)cc(O)c3c2=O)cc1	-129.8*
COc1ccc(NS(=O)(=O)c2cccc(C(=O)N/N=C/c3cn(-c4ccccc4)nc3-c3ccc(OC)cc3)c2)cc1	-85.1*
O=C(O)C1CCC(c2ccc(-c3ccccc3)cc2)CC1 (stereo not given)	-84.4*
COc1cccc2cc(C(=O)Nc3cccc(C)n3)c(=O)oc12	-166.6*
NC(=O)c1ccccc1NC(=O)/C=C/c1cccc(Cl)c1	-132.5*
Cc1nc(N)sc1-c1csc(Nc2ccccc2)n1	-129.7*
CCOC(=O)C1=C(Cc2ccc(C)cc2)C(=O)c2ccccc2C1=O	-65.4*
COC(=O)c1ccc(/C=N/Nc2nc3ccccc3[nH]2)cc1	-175.9*
Cc1ccccc1/C=N/NC(=O)c1sccc1C	-176.5*
O=C(/C=C/c1ccc2c(c1)OCCO2)c1ccccc1	-136.6*
O=C(CCCN1C(=O)/C(=C/c2ccccc2Cl)SC1=S)NNC(=O)c1ccccc1	62.1
COc1ccc(C(=O)/C=C/Nc2ccccn2)c(OC)c1	-159.9*
COc1ccccc1-c1cc(C(=O)NC2CCN(C)CC2)c2ccc(Cl)c(C)c2n1	101.3
SMILES	aSyn 5UTR act
N/C(=N\OC(=O)c1ccco1)c1ccc(Cl)cc1	-210.3*
Cc1ccc(S(=O)(=O)N(C)CC(=O)N/N=C/c2ccc(C)o2)cc1	46.5
O=C(NCCc1ccc(F)cc1)c1ccc([N+](=O)[O-])cc1	-77.5*
CN1CCN(Cc2cc(COCc3ccccc3)c3cccnc3c2O)CC1	99.4
Cc1ccc(NC(=O)c2cc3ccccc3oc2=O)cc1S(=O)(=O)N(C)C	72.9
Cc1ccc(NC(=O)c2cccs2)cc1	-145.2*
CC(C)=CC(=O)Nc1ccc(Cl)cc1	-90.0*
Cc1cc(Cl)c2oc(C(=O)N3CCN(c4cccc(C)n4)CC3)c(C)c2c1	-126.6*
COC(=O)c1sc(NC(=S)NC(=O)c2ccccc2Cl)nc1C	-145.9*
Cc1cc(NC(=O)c2cc(-c3ccc(O)cc3)on2)no1	-62.0*
Brc1ccc(-c2nnc(Cc3ccccc3)o2)cc1	-169.1*
Cc1cccc(Nc2nnc(SCC3CCCCO3)s2)c1 (stereo not given)	-183.8*
N/C(=N\OC(=O)CCc1ccccc1)c1ccccc1Cl	-69.8*
O=C(COc1ccc(Cl)cc1Cl)NC1CCSC1=O (stereo not given)	-86.4*
Cc1ccc(-n2c(C(C)C)nc3oc4ccccc4c(=O)c3c2=O)cc1	-111.4*
CCOc1ccc(C(=O)Nc2c(C(N)=O)oc3ccccc23)cc1	-115.5*
COc1ccc(C(=O)Nc2ccc(N3CCCCC3)cc2)cc1Br	-63.5*
N#C/C(=C\c1ccco1)c1nc2ccccc2s1	-308.6*
O=C(NCCOc1ccccc1)C1CCCCC1	-88.8*
CN(c1ccccc1)S(=O)(=O)c1cc(C(=O)OCC(N)=O)ccc1Cl	-85.1*
CCc1nc2oc3ccccc3c(=O)c2c(=O)n1-c1ccccc1	-314.6*
O=[N+]([O-])c1ccc(N=Cc2sc3ccccc3c2O)cc1	-68.3*
CC1CCN(c2nc3ccc(C(=O)NCCCN4CCCCC4C)cc3s2)CC1 (stereo not given)	-277.4*
CCCOc1cccc(-c2cc(-c3n[nH]c(=S)n3CC)c3ccccc3n2)c1	-71.6*
COc1ccc(C(=O)CNc2ccc3ccccc3c2)cc1	-70.1*
SMILES	aSyn 5UTR act
Fc1ccccc1Nc1nc2ccccc2n2nnnc12	-146.1*
CCOc1ccc(NC(=S)c2ccc3ccccc3n2)cc1	-67.4*
COc1ccc(Cn2c(-c3ccco3)nc3oc4cc(OC)ccc4c(=O)c3c2=O)cc1	-91.6*
O=C(COc1ccc(F)cc1Br)N1CCc2ccccc21	-86.0*
O=C(COc1ccccc1CNCc1ccccc1)Nc1ccccc1	-91.0*
Nc1c(C(=O)NCc2ccco2)sc2nc3c(cc12)C(=O)CCC3	-94.4*
CCOc1ccc(OCc2ccc(C(=O)Nc3cccnc3)o2)cc1	-81.2*
COc1ccccc1NC(NC(=O)c1ccco1)C(=O)c1ccccc1 (stereo not given)	-85.1*
COc1ccc(-c2noc(CCc3ccccc3)n2)cc1	-148.0*
O=C(N/N=C1\CCc2ccccc21)c1ccccc1Cl	-129.2*
Nc1ccccc1N=Nc1ccccc1N	-221.7*
O=C(Nc1ccc(OC(F)F)c(Cl)c1)c1cccc(OC(F)F)c1	-82.5*
COc1ccc(/C(N)=N/OC(=O)c2ccc(Br)o2)cc1	-154.5*
COc1ccccc1-c1nnc2n1N=C(c1ccc(O)c(O)c1)CS2	97.0
CCCNC1=C(N(C(C)=O)c2cccc(F)c2)C(=O)c2ccccc2C1=O	91.7
CCN(CC)c1ccc(C(=O)Nn2cnc3ccccc3c2=O)cc1	-92.4*
O=[N+]([O-])c1cc(-c2nc(-c3ccncc3)no2)cc([N+](=O)[O-])c1	-118.3*
O=C(NC1CC1)c1cc2cc3ccccc3nc2s1	-152.4*
CCc1c(C)nc2cc(-c3ccc(OC)cc3)[nH]n2c1=O	-156.0*
COc1ccc(C(=O)COC(=O)c2cccc(-n3cnnn3)c2)c(OC)c1	-103.9*
c1ccc2nc3c(nc2c1)c1ccccc1n3CCN1CCOCC1	-80.3*
N#Cc1nc(COc2cccc(Cl)c2)oc1NCc1ccco1	-105.3*
COCCN1CN=C(Nc2nc3ccccc3o2)NC1	-83.3*
COc1ccc(NC(=S)c2ccc3ccccc3n2)cc1	-69.9*
CCC(=O)N1CCN(c2nc3ccccc3s2)CC1	-105.0*
SMILES	aSyn 5UTR act
CC1CCC(NC(=O)Cn2c(=O)[nH]c3ccsc3c2=O)CC1 (stereo not given)	-130.4*
COc1cc(CNc2ncn[nH]2)ccc1OCc1cccc(C)c1	-95.4*
COc1ccc(N2CCN(C(=O)c3ccc(Cn4c(=S)[nH]c5ccc(N6CCOCC6)cc5c4=O)cc3)CC2)cc1	-110.8*
S=C(Nc1ccc(OCc2ccccc2)cc1)Nc1cccc(Cl)c1Cl	-102.1*
CCN(CC)C(=O)C1CC(c2ccc(OC)cc2)=NO1 (stereo not given)	-103.2*
Cc1csc(NC(=O)c2cc3c(s2)-c2ccccc2OC3)n1	-211.1*
CCc1ccc(OCC(=O)NCc2ccco2)c(Br)c1	-69.9*
O=C(NCc1cccnc1)Nc1ccc(Cl)c(Cl)c1	-109.9*
c1ccc2c(c1)NC1(CCCC1)n1c-2nc2ccccc21	-141.5*
O=C(Nc1nc2ccccc2n1CCN1CCOCC1)c1cn(-c2ccccc2)nc1-c1ccccc1	82.8
CCOC(=O)CCS(=O)(=O)c1nc(-c2ccccc2)cc(C(F)(F)F)n1	-129.3*
COc1cnc(-c2ccccn2)nc1NC(C)C	98.2
c1ccc(Nc2nc3ccccc3n3nnnc23)cc1	-74.5*
